From PubChem
Shown are actives, neighbours in structure and some others; about 1.7% of the full set was active somewhere.
F508del corr – CFTR F508del correction in bronchial cells | activity (quench increase), % at 7.58 µM | CFBE cells, YFP halide quenching; stimulated with forskolin plus potentiator P3; % fluorescence drop versus neutral controls | AID 720511 | hit rate 0.36% among 350,000;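 active = mean added fluorescence quench of at least 8% versus neutral control, with both replicates also reaching 8%; inconclusive = only one of the mean or replicate conditions met; inactive = mean below 8% and not both replicates reaching 8%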;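 also: cells transiently co-express mutant CFTR-F508del with the halide-sensitive YFP; corrector assay measuring rescue of mutant channel to the surface after 24 h compound exposure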
FGF22 binding – shifts melting point of recombinant human FGF22 | Q9HCT0 | recombinant FGF22 thermal shift, SYPRO orange fluorescence; percent of sucrose octasulfate shift, DMSO zero | activity (Tm shift, normalised), % at 9.99 µM | hit rate 1.5% among 340,000 | AID 651658;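 active = mean Tm shift, scaled 0 neutral to 100 positive control, at about 1.3% or above, every replicate too, limit read from the data; inconclusive = no clear call, values can overlap the other calls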
Target sequence (Q9HCT0 whole entry, looked up): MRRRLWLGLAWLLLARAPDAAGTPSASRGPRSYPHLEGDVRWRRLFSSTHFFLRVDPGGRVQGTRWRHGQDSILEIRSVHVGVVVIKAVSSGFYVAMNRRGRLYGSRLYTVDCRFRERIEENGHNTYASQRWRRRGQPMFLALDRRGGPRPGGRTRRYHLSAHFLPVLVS
Vif inh – inhibitors of HIV Vif. HEK293T cells, Vif self-association by quenched fluorescence, imaging, 24 h. inhibition, % at 7.49 µM. hit rate 0.35% among 340,000. AID 602346; in the data active = inhibition above about 50%, passing the limit was not always enough; inconclusive = no clear call, values can overlap the other calls; inactive = below about 31%
* = called active by the depositor; ? = inconclusive; · = no result shown; ! = a repeat was not active.

SMILES	F508del corr	FGF22 binding	Vif inh
COc1cc(C(=O)Nc2cccc(-c3nnc(-c4ccco4)o3)c2)ccc1OC(C)=O	1	44*	0
COc1ccc(NC(=O)c2c(C)noc2C)cc1S(=O)(=O)N1CCCCC1	0	0	0
CCCN(C)C[C@H]1OCCCC[C@@H](C)Oc2ccc(NC(=O)NC(C)C)cc2C(=O)N([C@H](C)CO)C[C@@H]1C	-2	0	·
Cc1ccc(CNCC(=O)Nc2ccc(C)cc2Br)cc1	-1	44*	5
C[C@H]1CN([C@@H](C)CO)C(=O)c2cccc(NS(=O)(=O)c3cccs3)c2O[C@H]1CN(C)Cc1ccc(C(=O)O)cc1	-2	0	·
O=C(C[C@@H]1CC[C@@H]2[C@H](COC[C@@H](O)CN2Cc2cc(F)ccc2F)O1)NCc1ccccc1	1	0	·
COc1ccc(S(=O)(=O)Nc2ccc3c(c2)C(=O)N([C@H](C)CO)C[C@@H](C)[C@@H](CN(C)Cc2ccc(C(F)(F)F)cc2)O3)cc1	9.2*	-1	·
COc1ccc(S(=O)(=O)N(C)C[C@H]2OCCCC[C@@H](C)Oc3ccc(NS(=O)(=O)c4c(C)noc4C)cc3C(=O)N([C@@H](C)CO)C[C@@H]2C)cc1	-2	-1	·
COc1ccc(NC(=O)N(C)C[C@H]2Oc3cc(C#CCN(C)C)ccc3S(=O)(=O)N([C@H](C)CO)C[C@@H]2C)cc1	0	0	·
COc1cc(C(=O)N/N=C(\c2ccccc2)c2ccccn2)cc(OC)c1OC	12*	0	1
COC(=O)c1ccc(-c2noc(CN(C)CCC3CCCCO3)n2)cc1 (stereo not drawn)	-2	43*	0
O=S(=O)(c1ccc(Cl)cc1)n1ccc2cccnc21	·	·	-5
O=C(c1cc(=O)c2ccccc2o1)N1CCN(c2cccc(Cl)c2)CC1	4	43*	-1
O=C(CN1CCCC1)Nc1ccc(F)cc1	-1	43*	6
Cc1cc(NCc2ccccn2)n2ncc(-c3ccc(Cl)cc3)c2n1	0	0	-1
O=C1C2C3C=CC(C4CC34)C2C(=O)N1/N=C/c1ccc([N+](=O)[O-])s1 (stereo not drawn)	·	1	2
Cc1c(NC(=O)COC(=O)C2(c3ccccc3F)CCCC2)c(=O)n(-c2ccccc2)n1C	-2	43*	8
Cc1nc2cc(NC(=O)CCS(=O)(=O)c3ccccc3)ccc2s1	-2	44*	5
Cc1nc2ccc(C(=O)OCc3nnc(-c4ccccc4)o3)cc2nc1C	2	0	·
O=C(c1cccc(Cl)c1)N1CCC2(CC1)NCCc1[nH]cnc12	1	0	52*
O=C(O)[C@H]1[C@H](CO)[C@H]2Cn3c(ccc(-c4cncnc4)c3=O)[C@H]2N1C(=O)C1CCCCC1	·	0	·
O=C(Nc1ccccc1C(=O)NC(Cc1ccccc1)C(=O)O)c1ccco1 (stereo not drawn)	0	0	-2
Cc1nn(Cc2c(Cl)cccc2Cl)c(C)c1NC(=O)c1cnn2c(C(F)F)cc(-c3ccccc3)nc12	·	·	104*
COc1cc(/C=C2/C(=O)N=C(N)N2C)cc(OC)c1OC	·	·	-20
C/C(=N\Nc1ccc([N+](=O)[O-])cc1)c1cc2ccccc2o1	4	44*	?
SMILES	F508del corr	FGF22 binding	Vif inh
COc1ccccc1NC(=O)Nc1ccc2c(c1)C(=O)N(C)C[C@@H](OC)[C@H](C)CN(C)[C@H](C)CO2	-3	0	·
CS(=O)(=O)Nc1ccc2c(c1)[C@H]1C[C@H](CC(=O)NC3CCCCC3)O[C@@H](CO)[C@H]1O2	0	0	·
Cc1cccc(NC(=O)CCN2CCOCC2)c1	·	·	-4
COc1ccc(S(=O)(=O)N[C@@H]2CC[C@H](CCNC(=O)CN3CCOCC3)O[C@@H]2CO)cc1	1	0	·
COc1ccc(NC(=O)CN2C(=O)NC(c3ccccc3)(c3ccccc3)C2=O)cc1	-1	0	0
C[C@H]1CCCCO[C@H](CN(C)C(=O)CCCN(C)C)[C@@H](C)CN([C@@H](C)CO)C(=O)c2cc(NC(=O)CCC(F)(F)F)ccc2O1	5	-1	·
C[C@H](CO)N1C[C@H](C)[C@H](CN(C)C(=O)CCC(F)(F)F)OCc2ccccc2-c2c(n(C)c3ccccc23)C1=O	4	0	·
CC(C)C(=O)Nc1ccc2c(c1)C(=O)N(C)[C@H]1CC[C@H](CC(=O)Nc3cccc(F)c3)O[C@@H]1CO2	-3	0	·
CC(=O)Nc1nc(C)cs1	1	0	6
Cc1ccc(/C=N/N=C/c2ccc(C)cc2)cc1	·	0	6
COc1cc(NCc2ccccc2)c2ncn(C(C)C)c2c1	1	1	-13
CCCCN1C(=O)CC(C(=O)OCC)=C1C	11*	0	2
COC1C(CO)OC(n2c3c(Cl)cccc3c3c4c(c5c6cccc(Cl)c6[nH]c5c32)C(=O)NC4=O)C(O)C1O (stereo not drawn)	9.8*	·	0
O=C(O)CSc1nnc(Nc2ccccc2)n1-c1ccccc1	-3	44*	0
Cc1[nH][nH]c(=O)c1/C=N/N1CCOCC1	-3	43*	-10
CO[C@@H]1CN(C)C(=O)c2cc(NC(=O)C3CC3)ccc2OC[C@@H](C)N(Cc2cncnc2)C[C@@H]1C	-2	0	·
CCC(=O)N1C[C@@H](C)[C@@H](OC)CN(C)C(=O)c2ccc(NC(=O)NC(C)C)cc2OC[C@@H]1C	1	0	·
C=CCn1c(SCC(=O)c2ccc(O)c(O)c2)nnc1-c1cccc(C)c1	3	0	8
COc1ccc(-c2[nH]ncc2CN(C)CC2CCCCO2)cc1F (stereo not drawn)	-2	43*	6
Cc1ccc2nc3[nH]c(=O)[nH]c(=O)c3c(N)c2c1	3	0	18
Cc1ccc(NC(=O)COC(=O)c2cccnc2Cl)cc1S(=O)(=O)N1CCOCC1	-2	0	3
Nc1nc(N)c2c(n1)CN(Cc1ccc(Cl)cc1)C2	-4	43*	-7
CC(C)NC(=O)N(C)C[C@@H]1Oc2cc(Br)ccc2S(=O)(=O)N([C@H](C)CO)C[C@@H]1C	-1	0	·
Cc1ccc(S(=O)(=O)N[C@@H]2C=C[C@H](CC(=O)NCCCN(C)C)O[C@@H]2CO)cc1	0	0	·
Cn1c(C(=O)O)c(C=O)c2ccccc21	-1	0	8
C/C=C/c1ccc([C@H]2[C@@H](C#N)N(c3ncc(CC)s3)[C@H]2CO)cc1	-1	0	·
